Experimental data: PubChem BioAssay (NCATS)
Records with an inconclusive call do not appear. Values without a mark were called inactive. Calls follow the shape of the dose curve; as a rule, active = well fitted activation curve with a large enough effect; inconclusive = small, poorly fitted or top-dose-only effect; inactive = no such curve, though single readings can be large or run the other way.

Molecular target: Cellular tumor antigen p53 (Homo sapiens) (UniProt P04637)
Experiment: Primary qHTS for small molecule compounds that upregulate eGFP-tagged delta133p53alpha (in N-terminal) cells. (AID 2060322);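 also: series mostly up to about 56 µM; 0% = DMSO vehicle and 100% = reference activator; nearly all actives have a fitted effect of over 75% in size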
Settings: NCI-H358 eGFP-delta133p53alpha fluorescence, 24 h; activation: stronger effect = higher value
Outline: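 NCI-H358 cells pre-induced 24 h with 10 ng/ml doxycycline to express N-terminal eGFP-delta133p53alpha, then dosed 24 h at 37C without doxycycline; fixed, Hoechst-stained, GFP intensity by laser scanning cytometry, normalized to DMSO (0%) and 57.5 uM 5-azacytidine (100%).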

Chain of Cellular tumor antigen p53 (Homo sapiens) (P04637 whole entry, looked up): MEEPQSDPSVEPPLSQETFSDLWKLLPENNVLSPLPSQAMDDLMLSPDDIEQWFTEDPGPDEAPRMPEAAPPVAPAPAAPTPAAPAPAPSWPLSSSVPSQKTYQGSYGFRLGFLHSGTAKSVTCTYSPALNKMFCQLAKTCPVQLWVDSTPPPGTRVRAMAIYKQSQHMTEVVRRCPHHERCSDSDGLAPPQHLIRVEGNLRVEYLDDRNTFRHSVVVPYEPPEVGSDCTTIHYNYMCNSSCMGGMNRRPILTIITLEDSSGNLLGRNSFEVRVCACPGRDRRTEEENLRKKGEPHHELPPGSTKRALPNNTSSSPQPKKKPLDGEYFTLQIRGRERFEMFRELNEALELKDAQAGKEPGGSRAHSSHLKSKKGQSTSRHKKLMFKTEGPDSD

Compared with NC1=N[C@@]2(c3cc(NC(=O)c4ccc(F)cn4)ccc3F)COC[C@@H]2CS1, CNc1nc(-c2ccc3c(N)n[nH]c3c2)cc(N2C[C@@H](C(=O)NC3CCCCC3)CC[C@@H]2C)n1 is lower in activation: 87.4% for the first, -21.3% for the second.

Compared with C[C@H](NC(=O)C(C#N)=Cc1cccc(Br)n1)c1ccccc1, CCCCCOc1ccccc1/C(=C\SC)n1ccnc1 is lower in activation: 11.9% for the first, -16.7% for the second.

N#Cc1cc([N+](=O)[O-])c2sc(C(N)=O)[n+]([O-])c2c1 was tested, and the activation was -56.4%.
